Reference: the supplement of paper PMC6555819

What was measured:
Assay in all cases: PBM binding z-score (relative to random genomic background probes); higher = stronger binding; sequences stand for … in GC…GCGATTGACAGCGTAGAATGAAGG
[1] = test system: FXR:RXRa (NR concentration 270 nM, RXRa partner concentration 90 nM)
Procedure, shortened: (§1)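 Binding buffer was PBS pH 7.4 with 2% milk, 0.02% Triton X-100, 1 mM DTT, 0.2 mg/mL BSA and 0.4 mg/ml salmon testes DNA. In it, ligand-free nuclear receptor dimers were incubated 1 h on custom Agilent 4×180K protein-binding microarrays carrying double-stranded probes. Antibodies against each partner (one per run) detected binding, and z-scores were calculated against random background probes after regression normalization of scanned fluorescence.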

[2] = test system: LXRa:RXRa (NR concentration 270 nM, RXRa partner concentration 90 nM)
Procedure, shortened: as §1

[3] = test system: LXRa homodimer (NR concentration 270 nM)
Procedure, shortened: as §1

[4] = test system: LXRb:RXRa (NR concentration 270 nM, RXRa partner concentration 90 nM)
Procedure, shortened: as §1

[5] = test system: LXRb homodimer (NR concentration 270 nM)
Procedure, shortened: as §1

[6] = test system: PPARa:RXRa (NR concentration 270 nM, RXRa partner concentration 90 nM)
Procedure, shortened: as §1

[7] = test system: PPARg:RXRa (NR concentration 180 nM, RXRa partner concentration 90 nM)
Procedure, shortened: as §1

[8] = test system: PPARg:RXRa 270nM:90nM, anti-RXR (NR concentration 270 nM, RXRa partner concentration 90 nM)
Procedure, shortened: as §1

[9] = test system: PPARg:RXRa 30nM:10nM, anti-RXR (NR concentration 30 nM, RXRa partner concentration 10 nM)
Procedure, shortened: as §1

[10] = test system: PPARg:RXRa 90nM:30nM, anti-RXR (NR concentration 90 nM, RXRa partner concentration 30 nM)
Procedure, shortened: as §1

| Sequence | PBM binding z-score [1] | PBM binding z-score [2] | PBM binding z-score [3] | PBM binding z-score [4] | PBM binding z-score [5] | PBM binding z-score [6] | PBM binding z-score [7] | PBM binding z-score [8] | PBM binding z-score [9] | PBM binding z-score [10] |
| --- | --- | --- | --- | --- | --- | --- | --- | --- | --- | --- |
| TAGCCTAGGTCCGATCGGGCCAGTATACGCTATA | -1.62 | -1.4 | -0.978 | -1.3 | -1.45 | -0.907 | -0.184 | -1.28 | -1.09 | -1.31 |
| ATCTCTAGGTAAGACTCCGTTCAGTGAAGAACGC | 0.49 | 0.425 | 0.698 | 0.0873 | 0.894 | -0.00199 | 0.087 | 0.169 | 0.111 | 0.441 |
| TGGCCTAGGTCATTGGGCCAGTATAGTACGCATC | 4.33 | 2.98 | -0.242 | 1.44 | -0.839 | 3.79 | 3.3 | 3.34 | 0.438 | 2.2 |
| TAGCCTAGGTCATGCGGGGCAGTATAGTGTCGGC | 3.99 | 3.24 | 0.431 | 2.23 | 0.295 | 3.56 | 2.18 | 2.41 | 0.0404 | 1.28 |
| AGAACGAGGGCACGCTGAGTTCATAGCAGAGTAG | 2.2 | 3.15 | 1.02 | 1.45 | -0.593 | 3.12 | 2.52 | 2.43 | 0.373 | 1.47 |
| CCTACTGGGCCATCAGGTCATTGACATCAACGTT | 2.17 | 1.67 | 1.29 | 2.01 | -0.379 | 2.7 | 3.12 | 3.54 | 1.46 | 2.55 |
| TAGCCAAGGTCATGGGCCAGTATACCACGCGAAC | 7.33 | 5.41 | 0.809 | 4.45 | 0.229 | 6.11 | 5.96 | 6 | 2.19 | 4.55 |
| CGAACTAGGTCAGAACAGGACAGAGAAGGATGAT | 1.6 | 0.878 | 0.159 | 0.278 | -0.292 | 2.94 | 5.04 | 4.26 | 1.71 | 3.03 |
| TGAATCAGGTTATAAGATCAGGGAACGTTGCAAA | 0.101 | 0.162 | -0.396 | 0.0988 | -0.425 | 0.709 | 0.475 | 0.863 | 0.155 | 0.477 |
| TGATATAGGTAAAGGTGAAAGTCGAACGATATGA | 1.07 | 1.26 | 0.291 | 1.47 | 0.036 | 3.47 | 5.08 | 5.2 | 3.64 | 5.25 |
| ATATCTAGGTAACAAGTTCAGTGAAAGAGAGGAC | 0.903 | 1.07 | 0.574 | 0.857 | 0.917 | 3.32 | 5.22 | 4.43 | 2.41 | 4.16 |
| CCTAGCAGGCCAATCTGGGTCATTCAAGGCTTGA | 1.16 | 1.52 | -0.318 | 0.813 | -1.03 | 2.54 | 1.18 | 1.73 | -0.272 | 0.958 |
| ATCGAAAGGTCGGCGAGGTGAGTATACACCGTTT | 3.23 | 2.52 | -0.167 | 1.9 | 0.199 | 3.76 | 1.57 | 2.25 | 0.34 | 1.11 |
| AGTCAAAGTTCATCTAGCTAACGTAAGATATGCT | 6.22 | 5.88 | 4.89 | 3.8 | 1.73 | 4.45 | 6.14 | 6.05 | 3.68 | 5.44 |
| TGAATGAGGTTATAAGATCAGCGAACGTTGCAAA | 1.21 | 1.34 | -0.415 | 0.765 | -0.436 | 2.88 | 1.18 | 1.89 | 0.811 | 1.34 |
| GCAGACAGGTGAAACGCAGGCAACTCAGGGTGGC | -0.553 | -0.232 | -0.806 | -0.499 | -1.09 | 0.513 | 0.448 | -0.314 | -0.566 | -0.565 |
| CGTCCAAGGTCAAGGACAGTGAAAGAGACTCGAA | 6.84 | 4.98 | 0.198 | 3.81 | 0.401 | 5.57 | 5.12 | 5.16 | 1.84 | 3.73 |
| ACTTACGGATCAACGAGGTTATAGCACGCGTATA | 0.716 | 0.914 | 0.686 | 1.25 | 0.594 | 1.47 | 0.98 | 0.564 | 0.453 | 0.486 |
| AATGCAGGGTCACTAGGCCAGAGTAGGTACGAAT | 6.22 | 4.62 | 0.0121 | 3.54 | 0.179 | 5.78 | 7.48 | 6.77 | 3.41 | 5.76 |
| CGTCAAAGTTGAAGGTAACGTAACAGAAAGCAGC | -0.11 | -0.00279 | -0.157 | 0.207 | -0.458 | 1.02 | 0.813 | 1.01 | 0.188 | 0.76 |
| TGAATGAGGTTAAAGATCTGGGAACGTGGCGTCG | 2.5 | 2.16 | -0.214 | 1.46 | 0.347 | 3.54 | 2.7 | 3.6 | 1.69 | 2.98 |
| AGAATGAGGTTATAAAGATCAGGGAATTGCGGTC | 1.45 | 1.31 | 0.315 | 1.17 | 0.00236 | 2.65 | 1.58 | 2 | 0.752 | 1.52 |
| CTCGAAAGGTCGTGCTCAGGTTAGTATACCAAAC | 5.58 | 4.22 | 0.511 | 3.78 | 0.719 | 5.12 | 2.57 | 3.75 | 0.966 | 2.37 |
